Source: PubChem BioAssay
Several values for one entry are separate records, joined by “and”; a condition that tells them apart may be missing. Equal values may be shown once. For part of these data: Results with a measured potency or affinity are listed apart. Activity calls are given as the source filed them. Unless noted, the rule behind the calls is not given here.

Assays:
[1] = antimalarial activity against Dd2 strain (AID 2302;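 active = growth inhibition above 50% at the single 2 µM test dose, taken to imply half-maximal potency below 2 µM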;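 note: 0% = DMSO untreated growth and 100% = chloroquine plus artemisinin killed control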); conditions: P. falciparum Dd2 in RBCs, LDH growth readout, 72 h; at 2 µM; active compounds read high
[2] = HepG2 cytotoxicity, primary screen, cytotoxicity control for P. falciparum antimalarial project, cell-based, ATP luminescence (AID 2303;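 active = inhibition above 50%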;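 note: 0% = DMSO wells and 100% = digitonin-killed cells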); conditions: HepG2 viability, 24-48 h, at 10 µM, active compounds read high
[3] = molecular target: L-lactate dehydrogenase (Plasmodium falciparum (isolate CDC / Honduras)) (UniProt Q27743); test: PfLDH activity inhibition – cell lysate, 3D7 strain, counter-screen for P. falciparum growth inhibition project (AID 2304);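 note: 0% = vehicle and 100% = reference inhibitor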; conditions: P. falciparum 3D7 crude extract, LDH APAD/NBT absorbance; at 2 µM; active compounds read high
[4] = inhibition of 3D7 malaria parasite growth – strain 3D7 (AID 2306);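 note: 0% = DMSO wells and 100% = chloroquine plus artemisinin control wells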; conditions: P. falciparum 3D7 erythrocytic growth, LDH absorbance, 72 h; at 2 µM; active compounds read high
[5] = molecular target: Calcium-dependent protein kinase 1 (Plasmodium falciparum (isolate 3D7)) (UniProt P62344); test: PfCDPK1 kinase inhibitors, biochemical, TCAMS library (AID 1159585; cut-off not given, nearly all actives have IC50 up to about 0.98 µM;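 note: inhibitors leave more ATP so luminescence rises with inhibition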); conditions: recombinant PfCDPK1, Kinase-Glo ATP depletion luminescence
[6] = molecular target: Plasmodium falciparum protein kinase 6 (PK6, PF3D7_1337100) (UniProt Q8IDW1); test: PfPK6 kinase inhibitors, biochemical, TCAMS library (AID 1159586); conditions: recombinant PfPK6, Kinase-Glo ATP depletion luminescence
[7] = molecular target: Protein kinase 7 (PK7), Plasmodium falciparum 3D7 (PF3D7_0213400) (UniProt Q7YTF7); test: inhibition of Plasmodium PK7 catalytic activity – biochemical, TCAMS antimalarial set, Kinase-Glo luminescence (AID 1159587); conditions: recombinant PfPK7, Kinase-Glo ATP depletion luminescence
[8] = molecular target: Calcium-dependent protein kinase 4 (Plasmodium falciparum (isolate 3D7)) (UniProt Q8IBS5); test: PfCDPK4 kinase inhibitors, biochemical, TCAMS library (AID 1159588; cut-off not given, nearly all actives have IC50 up to about 0.91 µM); conditions: recombinant PfCDPK4, Kinase-Glo ATP depletion luminescence
Calcium-dependent protein kinase 4 (Plasmodium falciparum (isolate 3D7)), sequence (Q8IBS5 whole entry, looked up): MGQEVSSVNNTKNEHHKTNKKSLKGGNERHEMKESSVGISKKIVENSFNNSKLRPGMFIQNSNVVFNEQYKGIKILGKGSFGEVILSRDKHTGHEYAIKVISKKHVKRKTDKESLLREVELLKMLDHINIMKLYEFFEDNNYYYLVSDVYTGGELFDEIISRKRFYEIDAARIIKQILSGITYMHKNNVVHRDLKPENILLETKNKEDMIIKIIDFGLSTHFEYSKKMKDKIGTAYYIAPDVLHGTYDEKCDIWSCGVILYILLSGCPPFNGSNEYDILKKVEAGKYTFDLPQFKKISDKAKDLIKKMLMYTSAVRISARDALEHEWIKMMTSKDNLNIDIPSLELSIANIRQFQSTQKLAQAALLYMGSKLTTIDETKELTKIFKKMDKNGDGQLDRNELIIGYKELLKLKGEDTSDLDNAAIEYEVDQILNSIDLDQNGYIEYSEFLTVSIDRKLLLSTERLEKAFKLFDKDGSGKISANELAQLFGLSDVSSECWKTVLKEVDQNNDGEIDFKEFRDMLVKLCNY

L-lactate dehydrogenase (Plasmodium falciparum (isolate CDC / Honduras)), sequence (Q27743 whole entry, looked up): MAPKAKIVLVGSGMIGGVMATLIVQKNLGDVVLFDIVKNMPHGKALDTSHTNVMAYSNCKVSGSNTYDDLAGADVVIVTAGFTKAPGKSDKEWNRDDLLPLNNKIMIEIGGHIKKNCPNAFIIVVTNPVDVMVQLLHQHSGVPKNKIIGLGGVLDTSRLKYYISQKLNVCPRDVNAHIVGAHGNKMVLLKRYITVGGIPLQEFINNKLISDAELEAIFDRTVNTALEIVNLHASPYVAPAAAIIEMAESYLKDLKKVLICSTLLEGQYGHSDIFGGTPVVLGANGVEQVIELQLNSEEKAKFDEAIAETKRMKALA
Plasmodium falciparum protein kinase 6 (PK6, PF3D7_1337100), sequence (Q8IDW1 1-305): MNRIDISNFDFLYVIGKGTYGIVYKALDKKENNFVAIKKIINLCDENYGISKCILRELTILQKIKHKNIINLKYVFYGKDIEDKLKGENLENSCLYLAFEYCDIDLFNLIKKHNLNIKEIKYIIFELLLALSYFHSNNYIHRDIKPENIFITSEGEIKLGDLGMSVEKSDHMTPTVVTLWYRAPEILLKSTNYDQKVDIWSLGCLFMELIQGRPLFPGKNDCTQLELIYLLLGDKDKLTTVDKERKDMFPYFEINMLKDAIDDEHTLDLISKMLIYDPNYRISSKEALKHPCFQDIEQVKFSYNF
Protein kinase 7 (PK7), Plasmodium falciparum 3D7 (PF3D7_0213400), sequence (Q7YTF7 1-343): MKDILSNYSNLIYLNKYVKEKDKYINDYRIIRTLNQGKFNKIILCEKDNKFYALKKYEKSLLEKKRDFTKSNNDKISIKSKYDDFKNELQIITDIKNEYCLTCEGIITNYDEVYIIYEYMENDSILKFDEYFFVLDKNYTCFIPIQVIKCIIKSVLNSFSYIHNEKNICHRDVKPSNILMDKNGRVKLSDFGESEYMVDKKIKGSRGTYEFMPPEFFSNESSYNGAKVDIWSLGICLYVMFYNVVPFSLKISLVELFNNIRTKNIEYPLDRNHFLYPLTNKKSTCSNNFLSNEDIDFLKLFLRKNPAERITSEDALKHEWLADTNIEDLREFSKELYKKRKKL
Calcium-dependent protein kinase 1 (Plasmodium falciparum (isolate 3D7)), sequence (P62344 whole entry, looked up): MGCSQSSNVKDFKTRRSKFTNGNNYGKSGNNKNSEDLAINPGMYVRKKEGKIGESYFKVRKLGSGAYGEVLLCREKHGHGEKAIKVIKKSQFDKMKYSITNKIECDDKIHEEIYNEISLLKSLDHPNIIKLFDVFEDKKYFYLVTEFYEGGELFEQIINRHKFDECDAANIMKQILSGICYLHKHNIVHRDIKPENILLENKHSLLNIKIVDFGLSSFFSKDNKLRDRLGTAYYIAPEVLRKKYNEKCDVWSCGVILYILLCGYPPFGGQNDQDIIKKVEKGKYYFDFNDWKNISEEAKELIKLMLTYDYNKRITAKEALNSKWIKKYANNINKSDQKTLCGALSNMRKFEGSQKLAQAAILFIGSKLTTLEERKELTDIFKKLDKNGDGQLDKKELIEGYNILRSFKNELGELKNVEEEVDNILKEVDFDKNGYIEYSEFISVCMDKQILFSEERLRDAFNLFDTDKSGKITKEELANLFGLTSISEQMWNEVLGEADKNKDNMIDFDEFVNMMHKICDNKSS

O=C(NC(Nc1ccc([N+](=O)[O-])cc1)C(Cl)(Cl)Cl)c1cccc(Cl)c1 (stereo not drawn)
inactive: growth inhibition [1] 17% | inhibition [2] -2% | inhibition [3] 0% | outcome [5] | outcome [6] | outcome [7] | outcome [8]
active: growth inhibition [4] 92%

O=C(NCCc1ccc(Cl)c(Cl)c1)c1ccc(CNC(=O)c2ccc(O)c(-c3ccc(Cl)c(Cl)c3)c2)cc1
inactive: growth inhibition [1] 3% | inhibition [2] 0% | inhibition [3] -6% | outcome [5] | outcome [6] | outcome [7] | outcome [8]
active: growth inhibition [4] 97%

CCCCCCNc1c2ccccc2nc2ccccc12
active: growth inhibition [4] 97%
inactive: growth inhibition [1] 32% | inhibition [2] 24% | inhibition [3] -3% | outcome [5] | outcome [6] | outcome [7] | outcome [8]

N#Cc1ccc2c(c1)CN(CCC1CCC(NC(=O)/C=C/c3c[nH]c4ccccc34)CC1)CC2 (stereo not drawn)
inactive: growth inhibition [1] 24% and 27% | inhibition [2] 10% and 20% | inhibition [3] -3% and -9% | outcome [5] | outcome [6] | outcome [7] | outcome [8]
active: growth inhibition [4] 92% and 97%

COc1ccc(Cl)cc1S(=O)(=O)Nc1cccc(CCN2CCC(N3CCCCC3)CC2)c1
inactive: growth inhibition [1] 9% | inhibition [2] 33% | inhibition [3] 4% | outcome [5] | outcome [6] | outcome [7] | outcome [8]
active: growth inhibition [4] 101%

O=c1cc(NCCCNCc2cc(F)cc(C(F)(F)F)c2)[nH]c2ccccc12
inactive: growth inhibition [1] 15% | inhibition [2] -6% | inhibition [3] 1% | outcome [5] | outcome [6] | outcome [7] | outcome [8]
active: growth inhibition [4] 92%

c1ccc(COc2ccc(C3CCCCC3)cc2)nc1
active: growth inhibition [4] 99%
inactive: growth inhibition [1] 1% | inhibition [2] 0% | inhibition [3] 0% | outcome [5] | outcome [6] | outcome [7] | outcome [8]

Cc1ccc2c(NN=Cc3cccc(F)c3)cc(C)nc2c1
inactive: inhibition [2] 34% | inhibition [3] -2% | outcome [5] | outcome [6] | outcome [7] | outcome [8]
active: growth inhibition [1] 66% | growth inhibition [4] 96%

CC(C)(C)c1ccc(CN2CCC(NC(=O)c3ccc(-c4ccccc4Cl)s3)CC2)cc1
active: growth inhibition [4] 84%
inactive: growth inhibition [1] 29% | inhibition [2] 36% | inhibition [3] 4% | outcome [5] | outcome [6] | outcome [7] | outcome [8]

CCCCCN1CCCC1CNS(=O)(=O)c1ccc(C(=O)Nc2cccc(C(F)(F)F)c2)cc1 (stereo not drawn)
inactive: growth inhibition [1] -1% | inhibition [2] 16% | inhibition [3] -4% | outcome [5] | outcome [6] | outcome [7] | outcome [8]
active: growth inhibition [4] 95%

O=c1cc(NCCCNCc2ccc(Cl)c(Cl)c2)[nH]c2cc(Cl)ccc12
inactive: inhibition [2] 1% | inhibition [3] 1% | outcome [5] | outcome [6] | outcome [7] | outcome [8]
active: growth inhibition [1] 51% | growth inhibition [4] 95%

COc1ccc(NC(=O)C2c3ccccc3C(=O)N(CC(C)C)C2c2cccs2)cc1OC (stereo not drawn)
inactive: inhibition [2] 6% | inhibition [3] 3% | outcome [5] | outcome [6] | outcome [7] | outcome [8]
active: growth inhibition [1] 98% | growth inhibition [4] 100%

CC(C)(C)NC(=O)COC(=O)c1c2c(nc3ccccc13)C(=Cc1ccc3c(c1)OCO3)CCC2
active: growth inhibition [1] 82% | growth inhibition [4] 90%
inactive: inhibition [2] 7% | inhibition [3] -4% | outcome [5] | outcome [6] | outcome [7] | outcome [8]

O=C(CCCCCNC(=O)c1ccc(O)c(-c2ccc(Cl)c(Cl)c2)c1)NCCN1CCCCC1
inactive: growth inhibition [1] 1% | inhibition [2] -4% | inhibition [3] 0% | outcome [5] | outcome [6] | outcome [7] | outcome [8]
active: growth inhibition [4] 93%

COc1cc(Cc2cnc(N)nc2N)cc(OCCCCc2nn[nH]n2)c1OC
inactive: growth inhibition [1] 0% | inhibition [2] 7% | inhibition [3] 1% | outcome [5] | outcome [6] | outcome [7] | outcome [8]
active: growth inhibition [4] 97%

Cc1cc(OCc2ccncc2)cc2c1C(=O)CC(C)(C)O2
active: growth inhibition [4] 99%
inactive: growth inhibition [1] 0% | inhibition [2] -5% | inhibition [3] -5% | outcome [5] | outcome [6] | outcome [7] | outcome [8]

Cc1[nH]c(C)c(-c2ccc(CCc3ccc(N)cc3)cc2)c(=O)c1Cl
active: growth inhibition [1] 97% | growth inhibition [4] 97%
inactive: inhibition [2] 2% | inhibition [3] 5% | outcome [5] | outcome [6] | outcome [7] | outcome [8]

Cc1cc(-c2ccc(O)c(CNC3CCCCC3)c2)cnc1N
inactive: inhibition [2] 27% | inhibition [3] -4% | outcome [5] | outcome [6] | outcome [7] | outcome [8]
active: growth inhibition [1] 100% | growth inhibition [4] 102%

O=C(NC1CCN(Cc2ccccc2)CC1)c1ccc(-c2nc3cc(F)c(F)cc3[nH]2)s1
active: growth inhibition [1] 97% | growth inhibition [4] 101%
inactive: inhibition [2] 6% | inhibition [3] 1% | outcome [5] | outcome [6] | outcome [7] | outcome [8]

COCc1cccc(-c2cc(-c3ccc(S(C)(=O)=O)cc3)cnc2N)c1
inactive: inhibition [2] 10% | inhibition [3] -2% | outcome [5] | outcome [6] | outcome [7] | outcome [8]
active: growth inhibition [1] 88% | growth inhibition [4] 98%

CC(CCc1ccccc1)NCC(O)c1ccc2c(c1)S(=O)(=O)c1ccccc1N2 (stereo not drawn)
active: growth inhibition [4] 95%
inactive: growth inhibition [1] 4% | inhibition [2] 17% | inhibition [3] 0% | outcome [5] | outcome [6] | outcome [7] | outcome [8]
